According to the supplement of paper PMC10681739:

Columns and labels:
ETS1 [1] = target: T1, ETS1 (UniProt P14921); test: ETS1 binding intensity (PBM fluorescence), ETS1 alone (arbitrary fluorescence units); higher = stronger binding; details: ETS1 concentration 1 nM; RUNX1 concentration 0 nM
T1 sequence: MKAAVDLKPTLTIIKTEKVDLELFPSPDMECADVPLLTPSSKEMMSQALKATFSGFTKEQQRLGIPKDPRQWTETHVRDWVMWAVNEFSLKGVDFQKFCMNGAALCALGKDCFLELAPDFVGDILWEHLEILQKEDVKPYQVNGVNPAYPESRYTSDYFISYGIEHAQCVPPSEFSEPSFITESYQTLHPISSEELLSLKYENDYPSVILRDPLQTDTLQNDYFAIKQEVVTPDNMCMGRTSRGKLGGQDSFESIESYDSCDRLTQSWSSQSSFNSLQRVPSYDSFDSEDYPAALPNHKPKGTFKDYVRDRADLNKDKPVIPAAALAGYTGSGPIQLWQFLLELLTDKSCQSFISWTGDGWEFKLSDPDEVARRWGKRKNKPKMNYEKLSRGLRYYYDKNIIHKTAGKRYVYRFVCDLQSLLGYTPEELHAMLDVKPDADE

ETS1 [2] = target: T1, ETS1; test: ETS1 binding intensity (PBM fluorescence) in presence of RUNX1, normalised to ETS1-only experiment (arbitrary fluorescence units); higher = stronger binding; details: ETS1 concentration 1 nM; RUNX1 concentration 25 nM

Row | Sequence | ETS1 binding intensity (ETS1 [1]) | ETS1 binding intensity (ETS1 [2])
1 | TCCCGAGAGTGCGGCGGAAACCACGCGGCGCCGCCG | 1360 | 1570
2 | GGCCGGGGACGGAAGGCGGGCCCGCAGCAGATCCTG | 475 | 362
3 | TTACTTCTCAGGAAGCGCTGTGGGGCTGGGGTTGCT | 676 | 513
4 | GCCACGCAGTTCCCTTCCTGCGGCGTCCTCCACACC | 561 | 421
5 | GAACATGGTCTCCGCTTCCGCCGCAACCTCGGCCTT | 525 | 744
6 | TCGGAACGGAAGGGAGGCACGAAACCGCGAGTGGAG | 607 | 1840
7 | AAAACCTTGTTGAAAGGATGTGGCTTAGCGAGAGGT | 1140 | 1820
8 | TTTTCCGACGGAAGCCTTACTGCCGCAAACGTCACT | 556 | 503
9 | CTGCTGGGCCCCTTCCTGTCAGCGGTTGCTCTTTAC | 673 | 716
10 | GTGTTCAGACGGAAGCGTTATTCAGTGGTCAGAGCA | 741 | 1070
11 | GCAAAGATACATCCTTCTCCCCACAGACTAAGTTTC | 490 | 412
12 | GGCGCCTCTTTCCGCCCCCGCCCACAATCGAGCGCA | 535 | 399
13 | AGGTACTCACCATTCCGGCGGTTGCTACTGTCACTG | 459 | 428
14 | GCACGTGTTTCCTGGGGCTGCACCACAGCACCACAC | 444 | 497
15 | TGCCGGAAGCCCGCCAGGCACAGGACCCGCAGGGGT | 588 | 545
16 | GGAGGAAGGCAGGAAAGAAAGAGGTGGTTTCGGCAC | 605 | 762
17 | CTTCCCTTGCCCCGGAAAAGGGCGGTAAGAGGGAGC | 1200 | 1160
18 | GTCCCCCGGAACCGTCTCCTCCCCCGCACGCGCCGC | 516 | 433
19 | GGAAAGCGGAAGAAAAAAGCAAGATGGGACCGCAAG | 445 | 928
20 | GCTTTGCAGTTTCCTCTATGGAACACCACACACAGT | 621 | 499
21 | GAACCCAGGTCTGCTTCCTGTGGCCACCATCTGTGC | 761 | 684
22 | CCTCATTTCCGGGCTGTTTGCGCGCAAGCCCACATC | 1090 | 968
